Laboratory results published in PubChem BioAssay (Tox21).
“And” between values parts separate entries of the source, which are not always exact repeats. Equal entries are not always repeated. Inconclusive results are not listed. More than one record can exist for a structure, and the calls need not agree. The source made the active and inactive calls. Calls follow the shape of the dose curve; as a rule, active = well fitted curve in the direction sought with a large enough effect in the repeat runs; inconclusive = weak or mixed curves; inactive = no such curve, though single readings can be large; an effect the other way counts as inactive or inconclusive.

Legend:
[1] = qHTS RealTime-Glo MT Cell Viability Assay in HepG2 cells - 40 hour (AID 1224870); also: nearly all actives have a fitted effect of over 50% in size
Summary of the method: (§1)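 HepG2 cells (600/well) mixed with RealTime-Glo MT reagent, settled 5 h at 37 C/5% CO2 before compound addition. Nonlytic NanoLuc luminescence from viable-cell prosubstrate reduction read repeatedly during 40 h treatment at 37 C.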

[2] = A CellTox Green Cytotoxicity Assay to monitor cytotoxicity in HEK293 cells - 40 hour (AID 1224871); also: nearly all actives have a fitted effect of over 45% in size
Summary of the method: (§2)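 Each value comes from one timepoint of a single continuous run in which HEK293 cells with CellTox Green were exposed to compound for up to 40 h at 37 C, dye fluorescence rising with cell death.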

[3] = qHTS RealTime-Glo MT Cell Viability Assay in HEK293 cells - 16 hour (AID 1224872); also: top concentration of the series differs between compounds; nearly all actives have a fitted effect of over 50% in size
Summary of the method: (§3)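 HEK293 cells seeded with NanoLuc/prosubstrate reagent, rested 5 h at 37 C, then dosed and kept at 37 C up to 40 h. Nonlytic real-time luminescence from viable cells read at 0, 8, 16, 24, 32 and 40 h.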

[4] = qHTS RealTime-Glo MT Cell Viability Assay in HepG2 cells - 8 hour (AID 1224873); also: nearly all actives have a fitted effect of over 55% in size
Summary of the method: as §1

[5] = qHTS RealTime-Glo MT Cell Viability Assay in HEK293 cells - 40 hour (AID 1224874); settings: RealTime-Glo luminescence; max response: stronger effect = lower value; also: nearly all actives have a fitted effect of over 50% in size; also: potency is read from the fitted curve at half-maximal effect
Summary of the method: (§4)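 qHTS format; HEK293 cells with NanoLuc/prosubstrate reagent, 37 C/5% CO2 for 5 h pre-dosing; compounds 23 nL in DMSO; luminescence at each time point reflects viable cells.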

[6] = A CellTox Green Cytotoxicity Assay to monitor cytotoxicity in HEK293 cells - 24 hour (AID 1224875); also: series mostly up to about 77 µM; nearly all actives have a fitted effect of over 45% in size
Summary of the method: as §2

[7] = A CellTox Green Cytotoxicity Assay to monitor cytotoxicity in HepG2 cells - 16 hour (AID 1224876); also: nearly all actives have a fitted effect of over 45% in size
Summary of the method: (§5)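 Continuous culture of HepG2 cells with a membrane-impermeant DNA dye; rising fluorescence marks dead cells. Compound exposure lasted up to 40 h at 37 C, with reads every 8 h from 0 h.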

[8] = qHTS RealTime-Glo MT Cell Viability Assay in HepG2 cells - 32 hour (AID 1224877); also: nearly all actives have a fitted effect of over 55% in size
Summary of the method: (§6)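 HepG2 cells (600/well) were dispensed with RealTime-Glo reagents, incubated 5 h at 37 °C, then treated with compounds in DMSO for up to 40 h. Nonlytic NanoLuc luminescence reflecting viable cells was read at each stated time point.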

[9] = A CellTox Green Cytotoxicity Assay to monitor cytotoxicity in HepG2 cells - 24 hour (AID 1224878); also: nearly all actives have a fitted effect of over 45% in size; also: potency is read from the fitted curve at half-maximal effect
Summary of the method: as §5

[10] = A CellTox Green Cytotoxicity Assay to monitor cytotoxicity in HepG2 cells - 40 hour (AID 1224879); also: nearly all actives have a fitted effect of over 40% in size; also: potency is read from the fitted curve at half-maximal effect
Summary of the method: as §5

[11] = qHTS RealTime-Glo MT Cell Viability Assay in HEK293 cells - 0 hour (AID 1224880)
Summary of the method: as §4

[12] = A CellTox Green Cytotoxicity Assay to monitor cytotoxicity in HEK293 cells - 32 hour (AID 1224881); also: nearly all actives have a fitted effect of over 40% in size
Summary of the method: as §2

[13] = A CellTox Green Cytotoxicity Assay to monitor cytotoxicity in HepG2 cells - 0 hour (AID 1224882); also: nearly all actives have a fitted effect of over 35% in size
Summary of the method: as §5

[14] = A CellTox Green Cytotoxicity Assay to monitor cytotoxicity in HepG2 cells - 32 hour (AID 1224883); also: nearly all actives have a fitted effect of over 50% in size; also: potency is read from the fitted curve at half-maximal effect
Summary of the method: as §5

[15] = A CellTox Green Cytotoxicity Assay to monitor cytotoxicity in HEK293 cells - 8 hour (AID 1224884); also: nearly all actives have a fitted effect of over 35% in size
Summary of the method: as §2

[16] = qHTS RealTime-Glo MT Cell Viability Assay in HepG2 cells - 16 hour (AID 1224885); also: nearly all actives have a fitted effect of over 50% in size
Summary of the method: as §6

[17] = qHTS RealTime-Glo MT Cell Viability Assay in HEK293 cells - 24 hour (AID 1224886)
Summary of the method: as §3

[18] = qHTS RealTime-Glo MT Cell Viability Assay in HEK293 cells - 8 hour (AID 1224887)
Summary of the method: as §4

[19] = A CellTox Green Cytotoxicity Assay to monitor cytotoxicity in HEK293 cells - 16 hour (AID 1224888); also: nearly all actives have a fitted effect of over 35% in size
Summary of the method: as §2

[20] = qHTS RealTime-Glo MT Cell Viability Assay in HepG2 cells - 0 hour (AID 1224889); also: nearly all actives have a fitted effect of over 50% in size
Summary of the method: as §6
% is scaled to controls: 0 for no effect and ±100 for the full control effect.

CCOc1ccc(N)cc1
inactive: outcome [1] | Potency [2] | outcome [3] | outcome [4] | max response [5] 2.16% and -1.88% | Potency [6] | Potency [7] | outcome [8] | Potency [9] | Potency [10] | outcome [11] | Potency [12] | Potency [13] | Potency [14] | Potency [15] | outcome [16] | outcome [17] | outcome [18] | Potency [19] | outcome [20]

C=C(C)C(=O)OCC(CC)CCCC (configuration not stated)
inactive: outcome [1] | Potency [2] | outcome [3] | outcome [4] | max response [5] 1.51% | Potency [6] | Potency [7] | outcome [8] | Potency [9] | Potency [10] | outcome [11] | Potency [12] | Potency [13] | Potency [14] | Potency [15] | outcome [16] | outcome [17] | outcome [18] | Potency [19] | outcome [20]

O=C(O)C1C(C(=O)O)C2(Cl)C(Cl)=C(Cl)C1(Cl)C2(Cl)Cl (configuration not stated)
inactive: outcome [1] | Potency [2] | outcome [3] | outcome [4] | max response [5] 9.62% and 1.68% | Potency [6] | Potency [7] | outcome [8] | Potency [9] | Potency [10] | outcome [11] | Potency [12] | Potency [13] | Potency [14] | Potency [15] | outcome [16] | outcome [17] | outcome [18] | Potency [19] | outcome [20]

Sc1ccccc1
inactive: outcome [1] | Potency [2] | outcome [3] | outcome [4] | max response [5] 0.339% and -2.23% and -0.106% | Potency [6] | Potency [7] | outcome [8] | outcome [11] | Potency [12] | Potency [13] | Potency [15] | outcome [17] | outcome [18] | Potency [19] | outcome [20]
active: Potency [5] 39.4 µM
inactive and 43.6 µM (active): Potency [9] | Potency [10] | Potency [14]

CN1C(=O)CCS(=O)(=O)C1c1ccc(Cl)cc1 (configuration not stated)
inactive: outcome [1] | Potency [2] | outcome [3] | outcome [4] | max response [5] 4.07% and -0.966% | Potency [6] | Potency [7] | outcome [8] | Potency [9] | Potency [10] | outcome [11] | Potency [12] | Potency [13] | Potency [14] | Potency [15] | outcome [16] | outcome [17] | outcome [18] | Potency [19] | outcome [20]

O=C(O)COc1ccccc1
inactive: outcome [1] | Potency [2] | outcome [3] | outcome [4] | max response [5] -2.67% and 2.52% and 5.65% | Potency [6] | Potency [7] | outcome [8] | Potency [9] | Potency [10] | outcome [11] | Potency [12] | Potency [13] | Potency [14] | Potency [15] | outcome [17] | outcome [18] | Potency [19] | outcome [20]

ClC(Cl)c1ccccc1
inactive: outcome [1] | Potency [2] | outcome [3] | outcome [4] | max response [5] 4.95% and 0.497% | Potency [6] | Potency [7] | outcome [8] | Potency [9] | Potency [10] | outcome [11] | Potency [12] | Potency [13] | Potency [15] | outcome [16] | outcome [17] | outcome [18] | Potency [19] | outcome [20]

Cc1ccc(N)cc1
inactive: outcome [1] | Potency [2] | outcome [3] | outcome [4] | max response [5] -16.7% and 1.44% and -0.523% | Potency [6] | Potency [7] | outcome [8] | Potency [9] | Potency [10] | outcome [11] | Potency [12] | Potency [13] | Potency [14] | Potency [15] | outcome [17] | outcome [18] | Potency [19] | outcome [20]

N#Cc1ccccn1
inactive: outcome [1] | Potency [2] | outcome [3] | outcome [4] | max response [5] -0.449% and 4.77% | Potency [6] | Potency [7] | outcome [8] | Potency [9] | Potency [10] | outcome [11] | Potency [12] | Potency [13] | Potency [14] | Potency [15] | outcome [17] | outcome [18] | Potency [19] | outcome [20]

CCOP(=S)(OCC)Oc1cc(C)nc(C(C)C)n1
inactive: outcome [1] | Potency [2] | outcome [3] | outcome [4] | max response [5] 2.72% and 7.6% and 1.58% | Potency [6] | Potency [7] | outcome [8] | Potency [9] | outcome [11] | Potency [12] | Potency [13] | Potency [14] | Potency [15] | outcome [17] | outcome [18] | Potency [19] | outcome [20]
inactive and 24.5 µM (active): Potency [10]

O=[N+]([O-])c1ccc(Cl)c(Cl)c1
inactive: outcome [1] | Potency [2] | outcome [3] | outcome [4] | max response [5] -5.48% and 3.8% | Potency [6] | Potency [7] | outcome [8] | Potency [9] | Potency [10] | outcome [11] | Potency [12] | Potency [13] | Potency [15] | outcome [16] | outcome [17] | outcome [18] | Potency [19] | outcome [20]

CC12CC1(C)C(=O)N(c1cc(Cl)cc(Cl)c1)C2=O (configuration not stated)
inactive: outcome [1] | Potency [2] | outcome [3] | outcome [4] | max response [5] 1.77% and 7.9% | Potency [6] | Potency [7] | outcome [8] | Potency [9] | Potency [10] | outcome [11] | Potency [12] | Potency [13] | Potency [14] | Potency [15] | outcome [17] | outcome [18] | Potency [19] | outcome [20]

CN(C)NC(=O)CCC(=O)O
inactive: outcome [1] | Potency [2] | outcome [3] | outcome [4] | max response [5] 2.52% and 2.58% | Potency [6] | Potency [7] | outcome [8] | Potency [9] | Potency [10] | outcome [11] | Potency [12] | Potency [13] | Potency [14] | Potency [15] | outcome [17] | outcome [18] | Potency [19] | outcome [20]
